# Pf growth 96h = Primary qHTS for delayed death inhibitors of the malarial parasite plastid, 96 hour incubation | P. falciparum luciferase reporter growth, 96 h | Potency, µM (top dose mostly 28.7 µM), actives largely listed as inhibitors | hit rate 6.9% among 320,000
#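 Delayed-death screen, second-generation endpoint: infected erythrocytes, 2% hematocrit, 0.05% parasitemia final; 96 hours at 37 C, 5% CO2; luciferase detection reagent; luminescence decrease equals reduced growth.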
# Marburg entry inh = qHTS for inhibitors of binding or entry into cells for Marburg Virus. Marburg virus pseudotyped entry inhibition, cell reporter. Potency, µM (titrated, usually from 37.8 µM), usual class: inhibitors. hit rate 1.8% among 300,000; calls by dose curve; tested in HEK293 cells
# HCV inh = qHTS Assay for Inhibitors of Hepatitis C Virus (HCV); Huh7.5.1 HCVcc-Cre infection, luciferase reporter, 44 h; Potency, µM (doses to about 41.8 µM), usual class: inhibitors; hit rate 3.4% among 340,000; AID 651820, 2012
#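 Infectious HCV cell culture screen: compound-treated cells (1,000/well, pre-plated 4 h) are infected with HCVcc-Cre at roughly 0.5 moi and grown 44 h. Infection is quantified by luciferase signal after 15 min substrate incubation at room temperature.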
# Pf growth 48h = Primary qHTS for delayed death inhibitors of the malarial parasite plastid, 48 hour incubation. Potency, µM (doses to about 28.7 µM), most hits filed as inhibitors. AID 504832, 2011. P. falciparum luciferase growth in erythrocytes, 48 h. hit rate 5.9% among 310,000
#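 Read-out is firefly luciferase luminescence from an integrated reporter in P. falciparum, so falling signal marks reduced parasite growth. Infected erythrocytes were at 2% hematocrit and 0.1% parasitemia (final) in Albumax-supplemented RPMI 1640.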
# HCMV inh = qHTS Assay for inhibitors of the human cytomegalovirus (HCMV). hit rate 4.5% among 410,000. HFF cells, HCMV-luciferase reporter, 72 h; hits give low values. activity change, negative = inhibition, % at 57.5 µM; in the data active = activity change below about -60%; inconclusive = no clear call, values can overlap the other calls; inactive = above about -39%
#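 Cell-based, HFFs, 1000 cells/well, 16 h 37C; cpds in DMSO + HCMV-luc, MOI 1 PFU/cell; 72 h 37C; OneGlo luminescence after 5 min RT; norm. to buffer vs Salinomycin 10uM.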
# LASV entry inh = qHTS for Inhibitors of binding or entry into cells for Lassa Virus; Lassa virus pseudotype entry inhibition, cell reporter; Potency, µM (titrated, usually from 37.9 µM), actives largely listed as inhibitors; hit rate 1.2% among 300,000; AID 540256, 2011; calls by dose curve; tested in HEK293 cells; note: nearly all actives have a fitted effect of over 50% in size
# Numbers stand for hits; n = inactive; u = inconclusive; x = not tested or not shown. An excerpt weighted towards active compounds, which were near 14% of everything screened. Unless noted, calls come from the whole dose curve; as a rule, active = well fitted inhibition curve with a large enough effect; inconclusive = small, poorly fitted or top-dose-only effect, or another doubt; inactive = no such curve, though single readings can be large or run the other way.
SMILES,Pf growth 96h,Marburg entry inh,HCV inh,Pf growth 48h,HCMV inh,LASV entry inh
CC(N)=Nc1ccc([N+](=O)[O-])cc1,n,n,n,n,n,n
COc1cccc(-c2cc3nc(NCc4ccccc4F)n(C)c(=O)c3s2)c1,x,x,x,x,n,x
Cc1cc(Nc2ccccc2)n(-c2ccccc2)n1,n,u,u,n,n,n
COc1ccc(/C=C2\Sc3ccc(C(=O)N4CCN(Cc5ccccc5)CC4)cc3N(C)C2=O)cc1OC,u,x,3.5µM,u,-83,x
COc1cc2c(cc1OC)C(c1ccc(Cl)cc1)=NCC2,n,x,n,n,n,x
COc1ccc(-c2csc(NC(C)=O)n2)cc1OC,x,u,u,n,n,n
CC(C)Oc1ccc(CCC(=O)N/N=C/c2ccncc2)cc1,n,n,n,n,n,1µM
CCNC(=S)N/N=C/c1ccc(OCCOc2ccccc2C)cc1,n,u,n,n,u,u
CSc1ccccc1NC(=O)C1(C)CCN1C(=O)Cc1ccc(-c2ccccc2)cc1 (stereo not drawn),x,x,x,x,-62,x
CCOc1ccc(N2Cc3ccccc3C2)cc1,7.4µM,u,n,u,n,n
CCOC(=O)N1CCN(CCC(=O)Nc2ccc(F)c(F)c2)CC1,15µM,u,n,u,n,n
CCOC(=O)c1c(NC(=O)Cc2cccs2)sc(C)c1C,x,n,35µM,n,n,n
Cc1nc2ccc(NS(=O)(=O)c3ccc(F)c(C)c3)cc2[nH]1,n,x,7.08µM,n,-60.1,x
Fc1ccc(CSc2ncnc3sc4c(c23)CCCC4)cc1,n,n,11µM,u,n,n
O=C(COc1ccc(F)cc1Cl)Nc1ccc(N2CCOCC2)cc1N1CCOCC1,u,u,22µM,9.3µM,n,n
O=C(NCc1ccccn1)c1ccccc1OCc1ccccc1Cl,x,x,x,x,-66.2,x
CCOC(=O)C1=C(C)Nc2sc(C(=O)c3ccc(F)cc3)c(N)c2C1c1ccc(C(=O)OC)cc1 (stereo not drawn),4.65µM,u,7.08µM,7.38µM,n,u
COc1ccc(CNC(=O)C2CCN(c3nc(-c4ccccc4)nc4c3CCC4)CC2)cc1,u,u,u,1.85µM,n,u
O=C(Nc1ccccc1)OCCCCOC(=O)Nc1ccccc1,x,n,n,x,n,n
CN1CCN(CC(O)COc2ccc(Cl)cc2)CC1 (stereo not drawn),n,n,n,x,n,n
CC1(C)CC(=O)C2=C(C1)Nc1ccccc1NC2c1ccccc1F (stereo not drawn),n,x,n,u,n,x
COc1ccc(C2C(C(=O)Nc3cc(OC)c(OC)c(OC)c3)c3ccccc3C(=O)N2C)cc1 (stereo not drawn),n,u,n,2.1µM,-66,u
CCOC(=O)c1c(C)[nH]c(C)c1S(=O)(=O)N(C)CC(=O)Nc1ccc(OC)cc1,x,x,x,x,n,n
CCCN(CCC)C(=O)c1cc([N+](=O)[O-])cc2c1-c1ccc([N+](=O)[O-])cc1C2=C(C#N)C#N,11.7µM,x,u,11.7µM,u,x
Cc1cccc(NC(=O)c2cc(-c3ccc(C)s3)nc3ccccc23)n1,n,u,u,10.4µM,n,u
SMILES,Pf growth 96h,Marburg entry inh,HCV inh,Pf growth 48h,HCMV inh,LASV entry inh
COc1ccc(C(O)C(C)NC(C)C(O)c2ccc(OC)cc2)cc1 (stereo not drawn),x,x,n,x,n,x
CC(Oc1ccc2c(-c3ccccc3)cc(=O)oc2c1)C(=O)NC(Cc1c[nH]c2ccc(O)cc12)C(=O)O (stereo not drawn),n,x,n,n,-76.7,x
CNc1nc(Oc2ccc(C(=O)OC)cc2)nc(SC)n1,n,n,n,10µM,n,u
C[C@@H]1CN([C@H](C)CO)C(=O)CCCn2nncc2CO[C@@H]1CN(C)C(=O)Nc1ccnc(N2CCOCC2)c1,x,x,x,x,n,x
CCCCCCSc1ccc([C@H]2N[C@@](CC(C)C)(C(=O)OC)[C@H]3C(=O)N(C)C(=O)[C@@H]23)cc1OC,4.7µM,x,7.9µM,6.6µM,n,x
CCOc1ccc(CNC(=O)CN2N=C(c3ccccc3)CCC2=O)cc1OC,x,x,x,x,n,u
CCOC(=O)c1sc(NC(=O)Nc2cccc(Cl)c2)cc1C,u,u,u,n,-95,u
